Source: PubChem
NPC1 promoter act – NPC1 promoter activation; Huh7 NPC1 promoter luciferase reporter, 24 h; Potency, µM (titrated, usually from 9.22 µM), inactives show at the top dose activation, actives largely listed as activators; hit rate 2.4% among 320,000; AID 485313; also: % of control where 0% means no effect; nearly all actives have a fitted effect of over 60% in size
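Stably transfected Huh7 (NPC1 promoter→luciferase), 1500 cells/well in Opti-MEM + 10% FBS, 2 h settle, then compound 24 h at 37 °C. Luminescence after 10 min with Amplite reagent.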
ELG1 repair inh – inhibitors of ELG1-dependent DNA repair in HEK293T cells; Potency, µM (highest dose often 46.1 µM), inactives show at the top dose activity change, negative = inhibition, usual class: inhibitors; AID 504467; hit rate 2.3% among 330,000; HEK293T ELG1-luciferase reporter, luminescence, 16 h; DNA damage induced by 5-fluorouridine; also: % is scaled to controls: 0 for no effect and ±100 for the full control effect; nearly all actives have a fitted effect of over 55% in size
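Cells (2,000 per well) received 5-fluorouridine plus test compound or DMSO and were incubated 16 hr at 37 °C, 5% CO2. Luciferase activity was read by luminescence 30 min after ONE-Glo addition; signal suppression marked inhibition of damage-induced ELG1 function.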
ELG1 genotox – genotoxicity induction in ELG1-luciferase HEK293T cells; Potency, µM (titrated, usually from 46 µM), for inactives: top-dose activity change, positive = activation, actives largely listed as activators; hit rate 1.3% among 330,000; HEK293T ELG1-luciferase reporter, luminescence, 16 h; also: % of control where 0% means no effect; nearly all actives have a fitted effect of over 60% in size
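Luminescence read-out: rising ELG1-luciferase signal, reflecting elevated ELG1 protein under genetic stress, flags genotoxic compounds. Cells were treated for 16 hr at 37 °C before ONE-Glo detection.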
SMN2 splice enh – increases expression of the SMN2 splice variant; HEK293 SMN2-luciferase splicing reporter, luminescence, 30-36 h; Potency, µM (highest dose often 46.1 µM), for inactives: at the top dose activity change, positive = activation, usual class: activators; hit rate 2.8% among 210,000; AID 1458; also: % of control where 0% means no effect; nearly all actives have a fitted effect of over 55% in size
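HEK293 cells carry an SMN2 minigene-luciferase reporter in which exon 7 inclusion puts luciferase in frame. Cells were seeded at 2000 cells/well, attached for 10-12 hours, then exposed to compounds for 30-36 hours at 37C before ONE-Glo luminescence.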
FLuc counter – inhibits or activates purified firefly luciferase, miR-21 counter-screen; P08659; purified FLuc, Km substrates, luminescence inhibition; Potency, µM (highest dose often 57.5 µM), without a hit: top-dose activity change, negative = inhibition, hits mostly inhibitors; hit rate 6.9% among 360,000;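 also: plate controls were vehicle for no effect and reference inhibitor for full effect; nearly all actives have a fitted effect of over 55% in size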
Target sequence (P08659 whole entry, looked up): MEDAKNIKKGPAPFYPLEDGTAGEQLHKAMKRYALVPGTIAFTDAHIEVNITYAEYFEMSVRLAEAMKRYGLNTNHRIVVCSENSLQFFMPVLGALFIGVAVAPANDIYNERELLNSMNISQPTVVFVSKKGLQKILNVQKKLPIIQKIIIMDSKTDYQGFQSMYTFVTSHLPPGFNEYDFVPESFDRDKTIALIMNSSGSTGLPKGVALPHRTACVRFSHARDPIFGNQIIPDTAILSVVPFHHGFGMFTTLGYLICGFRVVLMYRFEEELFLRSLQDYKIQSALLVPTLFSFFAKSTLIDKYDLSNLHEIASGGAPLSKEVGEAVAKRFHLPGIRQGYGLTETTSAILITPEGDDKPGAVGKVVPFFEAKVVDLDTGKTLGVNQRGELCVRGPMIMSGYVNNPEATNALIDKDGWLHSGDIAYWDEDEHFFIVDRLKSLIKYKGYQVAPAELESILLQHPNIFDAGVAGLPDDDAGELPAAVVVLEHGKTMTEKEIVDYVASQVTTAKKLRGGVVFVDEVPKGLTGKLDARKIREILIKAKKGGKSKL
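Purified P. pyralis luciferase (10nM final) with 10uM D-luciferin and 10uM ATP (Km levels) in 50mM Tris acetate pH 7.5, 10mM Mg acetate, 0.01% Tween-20, 0.05% BSA; qHTS 6-point titration, ~60 µM downward; luminescence read.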
Rab9 promoter act – activators of Rab9 promoter; hit rate 2.8% among 320,000; Huh7 Rab9 promoter-luciferase reporter, luminescence, 24 h; Potency, µM (top dose mostly 9.22 µM), inactives show top-dose activation, negative = inhibition, most hits filed as activators; also: % of control where 0% means no effect; nearly all actives have a fitted effect of over 60% in size
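Huh7 cells stably carrying Rab9 promoter–luciferase reporter, plated 1500 cells/well, compound added after 2 h and incubated 24 h at 37 °C; luciferase luminescence then read after 10 min with detection reagent.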
Numbers without * were called inactive; [ ] = remark or other dose. A selection: hits, their analogues and other compounds. The true share with any hit is near 9.2%. Calls follow the shape of the dose curve; as a rule, active = well fitted curve in the direction sought with a large enough effect; inconclusive = small, poorly fitted or top-dose-only effect, or another doubt; inactive = no such curve, though single readings can be large; an effect the other way counts as inactive or inconclusive. Potency is read from the fitted curve at half-maximal effect.

For Cc1ccc(-n2ncc3c(N4CCCC4)ncnc32)c(C)c1 the results were NPC1 promoter act inconclusive, ELG1 repair inh 1.4%, ELG1 genotox -6.6%, SMN2 splice enh -17.0%, FLuc counter inconclusive and Rab9 promoter act inconclusive.
For COC(=O)C1CCN(C(=O)CCCOc2ccccc2)CC1 the results were NPC1 promoter act inconclusive, ELG1 repair inh inconclusive, ELG1 genotox 2.59µM*, FLuc counter 4.78µM* and Rab9 promoter act 2.24µM*.
O=C(c1cc(-c2ccccc2)nc2ccccc12)N1N=C(C(F)F)CC1(O)C(F)F (stereo unspecified) was read as NPC1 promoter act 24.2%, ELG1 repair inh 4.9%, ELG1 genotox -0.4%, SMN2 splice enh -1.3%, FLuc counter -0.4% and Rab9 promoter act -9.1%.
For O=C(Nc1nc(-c2ccccc2)cs1)c1ccccc1F the results were NPC1 promoter act inconclusive, ELG1 repair inh inconclusive, ELG1 genotox inconclusive, FLuc counter 16.9µM* and Rab9 promoter act 3.55µM*.
`CCCN(Cc1ccc(C)cc1)C(=O)c1ccc(CNS(=O)(=O)c2ccc(C(C)=O)cc2)cc1` gave NPC1 promoter act inconclusive, ELG1 repair inh inconclusive, ELG1 genotox 0.7%, FLuc counter 21.3µM* and Rab9 promoter act inconclusive.
Screening Cc1ccc(S(=O)(=O)c2cnc(SCC(=O)Nc3ccc4c(c3)OCCO4)[nH]c2=O)cc1C returned SMN2 splice enh -2.9% and FLuc counter 10.7µM*.
Cc1ccc(-c2ccc(SCC(=O)NC3CCCCC3)nn2)cc1 was read as NPC1 promoter act inconclusive, ELG1 repair inh inconclusive, ELG1 genotox 10.0%, FLuc counter 2.69µM* and Rab9 promoter act 28.4%.
c1ccc2[nH]c(NCc3ccc4c(c3)OCO4)nc2c1 was read as NPC1 promoter act inconclusive, ELG1 repair inh inconclusive, ELG1 genotox inconclusive, FLuc counter 3.38µM* and Rab9 promoter act inconclusive.
`Cc1cc(C(=O)OCc2nnc(-c3ccccc3)o2)c(C)n1-c1ccccc1` gave NPC1 promoter act -1.7%, ELG1 repair inh inconclusive, ELG1 genotox -21.2%, SMN2 splice enh -55.0%, FLuc counter inconclusive and Rab9 promoter act -3.2%.
`CC1CCC(NC(=O)Cn2ncc3ccccc32)CC1` (stereo unspecified) gave NPC1 promoter act inconclusive, ELG1 repair inh inconclusive, ELG1 genotox 10.3µM*, SMN2 splice enh inconclusive, FLuc counter inconclusive and Rab9 promoter act inconclusive.
For C=CCn1c(C)cc(C(=O)COC(=O)c2ccc(N)c([N+](=O)[O-])c2)c1C the results were NPC1 promoter act 3.98µM*, ELG1 repair inh inconclusive, ELG1 genotox 2.59µM*, SMN2 splice enh 12.6µM*, FLuc counter 3.01µM* and Rab9 promoter act 1.26µM*.
Cc1ccc(S(=O)(=O)c2cnc(SCC(=O)Nc3ccc4c(c3)OCCO4)[nH]c2=O)cc1Cl was read as FLuc counter 10.7µM*.
For Cc1ccnc(NC(=O)CNC(=O)c2cccs2)c1 the results were NPC1 promoter act 2.2%, ELG1 repair inh 8.0%, ELG1 genotox 3.5%, FLuc counter 0.5% and Rab9 promoter act -3.9%.
`COC(c1ccccc1)c1nnc(CCC(=O)N(C)CCCC2CCCC2)o1` (stereo unspecified) gave NPC1 promoter act 2.3%, ELG1 repair inh inconclusive, ELG1 genotox 3.9%, FLuc counter inconclusive and Rab9 promoter act 6.0%.
`O=C(NC(=S)NC(c1ccccc1)c1ccncc1)c1ccccc1` (stereo unspecified) gave NPC1 promoter act -3.3%, ELG1 repair inh 18.4µM*, ELG1 genotox -10.8%, SMN2 splice enh 0.6%, FLuc counter -1.0% and Rab9 promoter act -2.7%.
Screening COc1cc(NC(=O)c2cccnc2Sc2ccc(Cl)cc2)cc(OC)c1OC returned NPC1 promoter act -1.3%, ELG1 repair inh 8.2µM*, ELG1 genotox -4.5%, SMN2 splice enh -33.6%, FLuc counter 3.0% and Rab9 promoter act -6.3%.
Cc1csc(NC(=O)c2cc3c(s2)CCCCC3)n1 was read as NPC1 promoter act 0.355µM*, ELG1 repair inh inconclusive, ELG1 genotox 0.206µM*, SMN2 splice enh 1µM*, FLuc counter 0.135µM* and Rab9 promoter act 0.501µM*.
`Cc1cccc(NC(=O)CSc2nc(NS(=O)(=O)c3ccccc3)cc(=O)[nH]2)c1` gave NPC1 promoter act 0.1%, ELG1 repair inh 6.4%, ELG1 genotox 1.7%, FLuc counter -1.5% and Rab9 promoter act -7.5%.
Screening CC(C)(C)/C(O)=C/c1nc2ccccc2[nH]c1=O returned NPC1 promoter act -1.0%, ELG1 repair inh 9.5%, ELG1 genotox -0.4%, SMN2 splice enh 2.3%, FLuc counter -0.4% and Rab9 promoter act 0.6%.
Screening O=C1[C@@H](Oc2ccccc2)[C@@H](c2cnc3ccccc3c2)N1c1ccccc1 returned ELG1 repair inh 16.4µM* and ELG1 genotox -11.6%.
For COc1ccc2cc3cc(C(=O)N4CCN(c5ccccc5)CC4)oc3nc2c1 the results were NPC1 promoter act -1.4%, ELG1 repair inh 19.5%, ELG1 genotox -0.9%, SMN2 splice enh -41.1%, FLuc counter inconclusive and Rab9 promoter act -1.1%.
`O=CNc1ncn[nH]1` gave SMN2 splice enh -5.5%[9.22 µM].
Cc1cccc2c3c([nH]c12)CCNC3 was read as NPC1 promoter act 0.1%, ELG1 repair inh inconclusive, ELG1 genotox -1.4%, FLuc counter -9.3% and Rab9 promoter act 1.5%.
For Cc1[nH]c2ccccc2c1SCc1nnc(SCc2ccccc2)n1C the results were NPC1 promoter act 2.7%, ELG1 repair inh -19.6%, ELG1 genotox -9.2%, FLuc counter 7.4% and Rab9 promoter act -1.4%.
Screening CN(C)c1ncc(S(=O)(=O)c2ccccc2)c(=O)[nH]1 returned NPC1 promoter act -11.2%, ELG1 repair inh 8.7%, ELG1 genotox -0.3%, FLuc counter 3.0% and Rab9 promoter act -3.5%[1.84 µM].
Screening Cc1ccc(OC(C)C(=O)O)cc1C (stereo unspecified) returned NPC1 promoter act -2.0%, ELG1 repair inh 13.8%, ELG1 genotox -1.7%, SMN2 splice enh 10.6%, FLuc counter -4.1% and Rab9 promoter act 8.5%.
Screening O=C1C(Cl)=C(N2CCCCC2)C(=O)C(Cl)=C1c1cnc(N2CCCCC2)s1 returned NPC1 promoter act -28.5%, ELG1 repair inh inconclusive, ELG1 genotox -4.1%, SMN2 splice enh -66.6%, FLuc counter 9.53µM* and Rab9 promoter act -30.3%.
`COc1ccccc1CCC(=O)OCC(=O)Nc1c(C)nn(-c2ccccc2)c1C` gave NPC1 promoter act 0.2%, ELG1 repair inh 10.9%, ELG1 genotox 1.7%, FLuc counter 12.0% and Rab9 promoter act 1.3%.
